Source: PubChem
In the library only some 7.6% were active in any assay of this set; here they are far more common.
KB-V1 cytotox: KB-V1 MDR subline cytotoxicity; KB-V1 MDR cells viability, CellTiter-Glo, 72 h; AID 1347076; 3.4% of 400,000 active; Potency, µM (titrated, usually from 46.1 µM), most hits filed as cytotoxic; note: nearly all actives have a fitted effect of over 60% in size
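Cytotoxicity toward P-gp-expressing KB-V1 cells was determined as loss of CellTiter-Glo luminescence after 72 h at 37 degrees C. Compounds were tested in quantitative HTS format across a concentration range, with curves fitted to normalized data.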
SW480 rereplic: induces DNA re-replication in SW480 colon adenocarcinoma cells. SW480 DNA re-replication, Hoechst DNA content imaging, 48 h. Potency, µM (highest dose often 46.1 µM), most hits filed as activators. 1.8% of 340,000 active; note: nearly all actives have a fitted effect of over 55% in size
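Image-based read-out: total Hoechst fluorescence of nuclei (405 nm excitation, 500-530 nm emission), with hits raising the fraction of high-intensity nuclei. SW480 colon cells incubated 48 hr with compounds at 37 C.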
KB-3-1 cytotox: kills parental KB-3-1 adenocarcinoma cells. KB-3-1 viability, CellTiter-Glo ATP luminescence, 72 h. Potency, µM (highest dose often 46.1 µM), actives largely listed as cytotoxic. 1.4% of 400,000 active. AID 1347075; note: nearly all actives have a fitted effect of over 60% in size
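Viability of parental KB-3-1 cells, measured by CellTiter-Glo luminescence, followed a 72 h incubation at 37 °C with pinned compounds in phenol-red-free DMEM containing 10% FBS.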
KCNH2 3.1 inh: inhibitors of human KCNH2 3.1 potassium channel isoform. U2OS KCNH2 3.1, thallium flux FluxOr; stronger effect = lower value. AID 720553. 0.95% of 340,000 active. activity change, % (tested at about 1.8 µM);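 active = maximum activity change below -70%; inconclusive = maximum activity change from -70% to -50%; inactive = maximum activity change above -50%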;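 note: thallium influx rate constant from kinetic fluorescence after stimulation buffer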
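Steps: virus added to U2OS suspension (4 h, RT, dark); medium with 10% FBS added, cells plated, 37 C overnight; FluxOr/Red40 loading buffer 45 min RT; stimulation buffer, 2 min kinetic read; rate constant normalized.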
hERG WT inh: blocks the wildtype human KCNH2 potassium channel | U2OS, BacMam KCNH2, thallium flux FluxOr; stronger effect = lower value | activity change, % at 1.84 µM | 0.37% of 340,000 active | AID 720551;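 active = maximum activity change below -70%; inconclusive = maximum activity change between -70% and -50%; inactive = maximum activity change above -50%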
Target sequence (Q12809 whole entry, looked up): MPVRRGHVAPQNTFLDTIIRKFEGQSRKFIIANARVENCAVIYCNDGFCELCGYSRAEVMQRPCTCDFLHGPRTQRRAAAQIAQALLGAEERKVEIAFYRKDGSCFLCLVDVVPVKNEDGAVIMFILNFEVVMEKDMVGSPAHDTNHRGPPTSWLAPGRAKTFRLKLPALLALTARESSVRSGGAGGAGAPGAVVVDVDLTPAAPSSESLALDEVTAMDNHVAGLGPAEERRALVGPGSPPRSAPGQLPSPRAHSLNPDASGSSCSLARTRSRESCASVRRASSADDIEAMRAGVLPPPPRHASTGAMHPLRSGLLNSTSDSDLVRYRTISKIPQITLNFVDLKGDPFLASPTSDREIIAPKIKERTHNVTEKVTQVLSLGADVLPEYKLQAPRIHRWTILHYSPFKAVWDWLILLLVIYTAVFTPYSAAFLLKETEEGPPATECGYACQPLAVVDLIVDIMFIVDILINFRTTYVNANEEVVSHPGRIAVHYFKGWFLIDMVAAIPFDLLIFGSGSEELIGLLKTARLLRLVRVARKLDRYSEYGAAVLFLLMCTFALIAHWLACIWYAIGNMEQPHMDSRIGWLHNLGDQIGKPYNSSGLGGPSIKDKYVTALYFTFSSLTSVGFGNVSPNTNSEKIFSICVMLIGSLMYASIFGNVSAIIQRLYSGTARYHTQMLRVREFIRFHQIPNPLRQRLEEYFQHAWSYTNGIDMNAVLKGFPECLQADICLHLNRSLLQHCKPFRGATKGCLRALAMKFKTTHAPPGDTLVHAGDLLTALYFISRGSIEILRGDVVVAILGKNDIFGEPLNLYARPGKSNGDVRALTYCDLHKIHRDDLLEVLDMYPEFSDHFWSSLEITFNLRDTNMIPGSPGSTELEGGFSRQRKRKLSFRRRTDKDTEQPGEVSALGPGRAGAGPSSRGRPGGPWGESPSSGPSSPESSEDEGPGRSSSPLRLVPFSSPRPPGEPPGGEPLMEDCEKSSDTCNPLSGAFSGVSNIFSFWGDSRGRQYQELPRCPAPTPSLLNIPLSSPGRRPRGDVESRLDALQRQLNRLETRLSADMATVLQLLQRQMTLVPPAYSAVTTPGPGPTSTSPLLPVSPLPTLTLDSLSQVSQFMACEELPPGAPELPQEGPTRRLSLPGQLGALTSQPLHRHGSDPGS
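U2OS cells transduced with wild-type KCNH2 virus are loaded with FluxOr dye for 45 min, and thallium flux is measured in kinetic reads before and after stimulation buffer. Rate constants are normalized to DMSO controls.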
MCF10A rereplic: induces DNA re-replication in MCF 10a normal breast cells; MCF 10A DNA re-replication, Hoechst nuclear intensity, 48 h; Potency, µM (highest dose often 46.1 µM), most hits filed as activators; 2.9% of 350,000 active; AID 624296; note: nearly all actives have a fitted effect of over 50% in size
Each line names hits and unclear results; the compound was inactive in the other large screens. Unless noted, calls come from the whole dose curve; as a rule, active = well fitted curve in the direction sought with a large enough effect; inconclusive = small, poorly fitted or top-dose-only effect, or another doubt; inactive = no such curve, though single readings can be large; an effect the other way counts as inactive or inconclusive.

O=C(NCCN1C(=O)S/C(=C\c2ccc(Cl)c([N+](=O)[O-])c2)C1=O)C1=COCCO1	KB-3-1 cytotox inconclusive, MCF10A rereplic 3.7µM
O=C1C=C(c2ccc(Cl)c(C(F)(F)F)c2)C[C@@H](c2ccc(Cl)cc2)C1	MCF10A rereplic inconclusive
Cc1cc(-c2nnc3sc(C4CCCCC4)nn23)n[nH]1	none
CCN(CC)C(=O)c1oc2ccc(S(=O)(=O)N3CCCCCC3)cc2c1C	KB-V1 cytotox 13µM
CC(C)c1ccc(/C=N/NC(=O)c2cccc(Cl)c2)cc1	KB-V1 cytotox 8.2µM, SW480 rereplic inconclusive, KB-3-1 cytotox 13µM, MCF10A rereplic 5.8µM
OCCOCCn1c(C2CCCN2c2nc(-c3ccc(F)cc3)cs2)nc2cc(C(F)(F)F)ccc21 (configuration not stated)	KCNH2 3.1 inh -101, hERG WT inh -103
CCCCC1=NN(C(=O)c2cocc2C)C(O)(C(F)(F)F)C1 (configuration not stated)	SW480 rereplic 7.31µM, MCF10A rereplic inconclusive
COc1ccccc1-c1c(C)nn2c(N3CCCCCC3)cc(C)nc12	KB-V1 cytotox inconclusive, KB-3-1 cytotox inconclusive, hERG WT inh -250, MCF10A rereplic inconclusive
Cc1ccc(-c2nnc(SCC(=O)N/N=C/c3c(C)nn(-c4ccccc4)c3C)n2-c2ccccc2)cc1	KB-V1 cytotox 14.6µM, SW480 rereplic inconclusive, KB-3-1 cytotox inconclusive, MCF10A rereplic inconclusive
COc1cccc2sc(Nc3nnc(-c4ccc(F)cc4)o3)nc12	SW480 rereplic inconclusive, hERG WT inh inconclusive, MCF10A rereplic 26µM
Cc1ccc(-n2c(SCC(N)=O)nc3c(c2=O)C2(CCCC2)Cc2ccccc2-3)cc1	KB-V1 cytotox 10µM, KB-3-1 cytotox inconclusive, MCF10A rereplic inconclusive
COc1ccc(S(=O)(=O)Nc2ccc3c(c2)N(C(C)=O)CCC3)cc1	none
CC1=Nc2cc(C(=O)NCc3ccco3)ccc2Sc2ccc(C)cc21	KB-V1 cytotox 0.581µM, SW480 rereplic 1.3µM, KB-3-1 cytotox inconclusive, MCF10A rereplic 1.03µM
COc1ccc(-n2cc(C(=O)c3cc(Cl)ccc3O)cc(C#N)c2=O)cc1	none
COc1ccc(OC)c(NC(=O)CC2SC(=Nc3ccc(F)cc3)N(CCC3=CCCCC3)C2=O)c1 (configuration not stated)	KB-V1 cytotox inconclusive, MCF10A rereplic inconclusive
CNc1ncnc2c1ncn2[C@H]1CN(CCOC)C[C@@H](CO)O1	none (no result: SW480 rereplic, KCNH2 3.1 inh, hERG WT inh, MCF10A rereplic)
O=C(Nc1ccc(Cc2ccncc2)cc1)C1CCC(N2C(=O)C3C4C=CC(C5CC45)C3C2=O)CC1 (configuration not stated)	KB-V1 cytotox 12µM, KB-3-1 cytotox inconclusive, MCF10A rereplic inconclusive
COc1ccc(-c2[nH][nH]c(=O)c2NC(=O)c2ccc(C)cc2)cc1	none (no result: SW480 rereplic, KCNH2 3.1 inh, hERG WT inh, MCF10A rereplic)
Cc1ccccc1OCC(=O)N(Cc1nnc(-c2ccc(Cl)cc2)o1)C(C)C	none
N=c1c2c(-c3ccccc3)c(-c3ccccc3)n(Cc3ccco3)c2ncn1Cc1ccco1	KB-V1 cytotox inconclusive, KB-3-1 cytotox 16µM, KCNH2 3.1 inh -93, hERG WT inh inconclusive, MCF10A rereplic inconclusive
O=C(Cc1ccc(Cl)cc1)Nc1ccc(SC(F)F)cc1	KB-V1 cytotox 20.6µM, KB-3-1 cytotox inconclusive, MCF10A rereplic inconclusive
Cc1ccc(-c2csc(NC(=O)/C=C/c3cccs3)n2)cc1C	KB-V1 cytotox 9.2µM, KB-3-1 cytotox inconclusive, MCF10A rereplic inconclusive
COc1ccccc1NC(=O)N1CCN(c2cccc(C(F)(F)F)c2)CC1	KB-V1 cytotox inconclusive, MCF10A rereplic inconclusive
O=C(Oc1c(CN2CCOCC2)cc(Cl)c2cccnc12)c1ccccc1Br	KB-V1 cytotox inconclusive, SW480 rereplic 3.26µM, KB-3-1 cytotox inconclusive, MCF10A rereplic inconclusive
COc1cccc2c1Oc1ncccc1N(C(=O)CCC(=O)NCc1cccc(C)c1)C2	none
COc1cccc(Nc2nc3ccc(OC)cc3s2)c1	KB-V1 cytotox inconclusive
c1ccc(CCNc2nc3ccccc3s2)cc1	KB-V1 cytotox 18µM, MCF10A rereplic inconclusive
CC/C(=N\NC(=O)c1cccnc1)c1ccc2c(c1)OCCO2	none
CC(C)c1ccc(NC(=O)CSc2ncc3c(n2)-c2ccccc2N(C)S3(=O)=O)cc1	none (no result: SW480 rereplic, KCNH2 3.1 inh, hERG WT inh, MCF10A rereplic)
O=C(c1nc2ccc(Cl)cn2c1CNCCc1cnccn1)N1CCCCCCC1	none
COc1cccc(C(C(=O)NC2CCCC2)N2CCN(c3cc(C)nc4ccccc34)CC2)c1OC (configuration not stated)	KB-V1 cytotox inconclusive (no result: SW480 rereplic, KCNH2 3.1 inh, hERG WT inh, MCF10A rereplic)
O=C(O)c1cc2ccc3cccc4ccc(c1)c2c34	none
